# Experimental data reported in PubChem BioAssay AID743279 (National Center for Advancing Translational Sciences (NCATS), 2014).
# About 17,000 (4.7%) of roughly 360,000 compounds were called active. Inconclusive results (about 5%) are left out. Cut-off read from the data, not from the text of the source: active = activity change below about -50%; inconclusive = mostly about -30% to -49%; inactive = weaker than that. The entries come from a sample that favours actives as a whole.
# Test: qHTS for Inhibitors of Inflammasome Signaling: IL-1-beta AlphaLISA Primary Screen
# Conditions: THP-1 LPS/ATP IL-1B secretion, 16 h; at 57.5 µM, hits give low values
# Method in brief: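 THP-1 cells pretreated 1 hr with compounds (up to 57.5 uM final), then stimulated with LPS (250 ng/mL final) plus ATP (1.25 mM final); secreted IL-1B measured by AlphaLISA after 16 hr, decreased signal indicating inhibition.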
# % is set by controls: 0 for no effect and ±100 for the full control effect.
row,Compound,activity change
1,COc1ccc(NC(=O)c2ccco2)cc1NC(=O)c1ccc(C#N)cc1F,52.7% (inactive)
2,COc1ccc(CCN2C(=O)C(C)=C(C)C2=O)cc1OC,-6.73% (inactive)
3,CCCSC(=S)NC1CCS(=O)(=O)C1 (stereo not drawn),-105% (active)
4,Cc1ccc(Sc2ccc(NC(=O)c3ccc(F)cc3)cc2C#N)cc1,10.9% (inactive)
5,O=C(CSc1ncn[nH]1)Nc1ccc(Br)cc1Br,-53.6% (active)
6,Cc1c(NC(=O)CSc2nnnn2-c2ccc(C(=O)O)cc2)c(=O)n(-c2ccccc2)n1C,22.1% (inactive)
7,COc1ccccc1C(=O)Nn1c(-c2cccs2)nc2ccccc2c1=O,-3.33% (inactive)
8,CN1OC[C@@H]2CN(C(=O)c3cccnc3)[C@H](c3ccc(N4CCCCC4)cc3)C[C@@H]21,3.15% (inactive)
9,COc1cccc(-c2cnc(C(O)c3ccccc3OC)[nH]2)c1 (stereo not drawn),26.3% (inactive)
10,CC(C)(C)C(=O)Nc1cccc(-c2ccc[nH]2)n1,-1.09% (inactive)
11,Cn1c(CCNS(=O)(=O)c2ccc(F)cc2)nnc1SCc1cccnc1,22.3% (inactive)
12,COc1ccc(CCNC(=O)CN(c2ccccc2)S(=O)(=O)c2ccccc2)cc1,15.3% (inactive)
13,Cc1cc(C)nc(-n2ncc3c2CC(c2ccc(C(C)C)cc2)CC3=O)n1 (stereo not drawn),-85.9% (active)
14,COc1cc(NC(=O)NCC2CCN(Cc3ccc(C)cc3)CC2)cc(OC)c1OC,-6.99% (inactive)
15,Cc1nn(Cc2ccc(Cl)cc2)c(Cl)c1/C=N/NC(=O)CNc1ccccc1F,-13.7% (inactive)
16,Cc1cc2nc(-c3ccc(F)cc3)c(Cc3ccsc3)n2c(C)c1Br,14% (inactive)
17,COc1ccc(CCC(=O)Nc2ccc(Cl)c(S(=O)(=O)N3CCOCC3)c2)cc1OC,-24.7% (inactive)
18,OCCN1CCN(CCO)C1=S,15.9% (inactive)
19,O=C(CSc1ncn[nH]1)Nc1ccnc2ccccc12,11% (inactive)
20,OC[C@@H]1CN(Cc2cccs2)C[C@H](n2cnc3c(NC4CCCC4)ncnc32)O1,-3.1% (inactive)
21,CC1(C(=O)NS(=O)(=O)Cc2cccc(Cl)c2)CCN1C(=O)Cc1ccc(Cl)cc1Cl (stereo not drawn),-21.1% (inactive)
22,COc1cc2c(C(=O)N3CCN(C)CC3)c(CSc3ccccc3)n(C)c2cc1Br,-60.2% (active)
23,CC(=O)c1ccccc1NC(=O)COC(=O)C1COc2ccccc2O1 (stereo not drawn),22.8% (inactive)
24,O=C(Nc1ccccc1)N1CCN(C2c3ccccc3-c3ccccc32)CC1,-15.2% (inactive)
25,O=C(Nc1ccc(F)cc1)Nc1nnc([C@H]2C[C@H](O)[C@@H](CO)O2)s1,-12.8% (inactive)
26,CCC(c1nnnn1Cc1ccco1)N(CCc1ccccc1)Cc1cc2cccc(C)c2[nH]c1=O (stereo not drawn),-4.44% (inactive)
27,COc1cccc(NC(=O)CSc2nccn(-c3ccc4c(c3)OCCO4)c2=O)c1,-15.5% (inactive)
28,COc1ccc2nc(/N=C(\N)NC(=O)Nc3ccccc3)nc(C)c2c1,-80.5% (active)
